From ChEMBL document CHEMBL1157539, “Thousands of chemical starting points for antimalarial lead identification” (Nature, 2010)

Tested on: Plasmodium falciparum
Experiment: GSK_TCMDC: Inhibition of Plasmodium falciparum 3D7 in whole red blood cells, using parasite LDH activity as an index of growth. Test compounds present at 2uM
Assay type: functional

Point of comparison: `CCCCN1CCCC[C@H]1[C@@H](O)c1ccnc2ccc(OCC)cc12`, Inhibition 100%. Against it:
- Cc1cc(N2CCN(CC3CCN(C)CC3)CC2)nc(Nc2ccc(Br)cc2)n1 — the same, 100%
- CC(=O)Nc1ccc(CN2CCC(NC(=O)c3ccc(-c4cccc(OC(C)C)c4)s3)CC2)cc1.O=C(O)C(F)(F)F — lower, 89%
- O=C(NCCc1cccc(Cl)c1Cl)c1ccc(N2CCN(c3ccncc3)CC2)nc1.O=C(O)C(F)(F)F — the same, 100%
- CCCN(CC1CC1)c1ncc(-c2ccccc2CNCc2ccccc2O)cn1 — the same, 100%
- O=C(Nc1ccc(-c2cccc(-c3nc4cc(C(F)(F)F)ccc4[nH]3)c2)cc1)Nc1ccc(F)c(F)c1F — lower, 99%
- Cl.O=C(O[C@H]1CN[C@H](C#Cc2cc3c(Nc4ccc(OCc5cccc(F)c5)c(Cl)c4)ncnc3s2)C1)N1CCCC1 — lower, 99%
- COc1ccc2nccc([C@@H](O)CN3CCC(NCc4nc5ccc(F)cc5[nH]4)CC3)c2c1.O=C(O)C(=O)O — the same, 100%
- c1cn(-c2ccc(CNc3nccc(Nc4ccc(OCCN5CCOCC5)cc4)n3)cc2)cn1 — the same, 100%
- COc1ccc(NC(=O)Nc2ccc(-c3ccccc3)cc2)cc1Cn1cnc(N2CCCNCC2)cc1=O.O=C(O)C(F)(F)F — the same, 100%
- c1csc(-c2nc(N3CCCCC3)ncc2-c2ccsc2)n1 — lower, 89%
- COc1ccc(-c2nnc(Sc3ccc(C#N)c([N+](=O)[O-])c3)n2CCC(C)C)cc1 — lower, 89%
- O=C(Nc1cccc(-c2ccc(-c3nc4ccccc4[nH]3)cc2)c1)c1cnn2cccnc12 — lower, 87%
